Most compounds without a hit are left out; they make up all but 4.8% or so of the library.
hcDAF12 agonist: activates DAF-12 receptor from parasite H. contortus. HEK293 hcDAF-12 lit1-tk-luc reporter, luminescence; 0% DMSO, 100% Δ7-dafachronic acid. AID 652067. actives 1.4% (n = 370,000). activation, % at 6.8 µM;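 active means activation above the mean of all tested compounds plus 3 SD, cut at about 5.5% in these data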
hgDAF-12 ag: agonists of H. glycines DAF-12 nuclear receptor; HEK293 GAL4-hgDAF12 UAS-luciferase reporter, agonist luminescence; normalized to butyrate control; activation, % at 6.8 µM; actives 1.8% (n = 370,000); AID 687014;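 active means activation above a cutoff set at the mean of all screened compounds plus 3 SD, cut at about 10% in these data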
DAX1 inh-1: inhibitors of human orphan nuclear receptor DAX1 (NR0B1); HEK293 Gal4-DAX1 luciferase reporter, luminescence; actives 0.99% (n = 340,000); inhibition, % at 6.75 µM;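 active means inhibition above the mean over all tested compounds plus 3 SD, cut at about 4.2% in these data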;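 further: inhibition shows as a rise in luminescence from relieved DAX1 repression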
ssDAF-12 act: activates DAF-12 receptor from parasite S. stercoralis; HEK293 ssDAF-12/GRIP1 lit1-tk-luc reporter, luminescence; % of 3 µM dafachronic acid response; activation, % at 6.8 µM; AID 652126; actives 1% (n = 370,000);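 active means activation above the mean over all tested compounds plus 3 SD, cut at about 0.9% in these data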
NR1D1 modulator: Rev-erb alpha (human) modulation | P20393 | Rev-erbα–FITC-DNA binding, fluorescence polarization, 90 min | activity, % at 10 µM | actives 0.79% (n = 370,000) | AID 1259318;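 active means activity above about 14%, limit read from the data; passing the limit was not always enough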
DAX1 inh-2: inhibitors of DAX1 repression of SF-1 activated StAR promoter; HEK293T StAR-luciferase reporter, SF-1/DAX-1 repression relief; inhibition, % at 6.8 µM; actives 1.1% (n = 370,000);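 active means inhibition above the mean over all tested compounds plus 3 SD, cut at about 3.6% in these data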;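 further: higher inhibition means more luminescence from relief of DAX-1 repression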
hgDAF12 conf: hgDAF-12 agonism, confirmation assay | shares compounds with hgDAF-12 ag | HEK293 GAL4-hgDAF12 luciferase reporter, agonist mode; percent of butyrate response | activation, % at 6.8 µM | actives 80% (n = 3,300);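 active means mean activation over triplicate wells above the hit cutoff derived from the earlier primary screen, cut at about 11% in these data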
LXR ag 2: counter-screen for DAF-12 agonists: agonists of human LXR-beta. shares compounds with hgDAF-12 ag. HEK293 Gal4-LXR luciferase reporter, 24 h. activation, % at 6.8 µM. 3,300 tested, under 10 active. AID 743051;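 active means mean activation of the triplicate above a set limit carried over from the primary screen, none filed active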
Target sequence (P55055 whole entry, looked up, the tested form may be a part): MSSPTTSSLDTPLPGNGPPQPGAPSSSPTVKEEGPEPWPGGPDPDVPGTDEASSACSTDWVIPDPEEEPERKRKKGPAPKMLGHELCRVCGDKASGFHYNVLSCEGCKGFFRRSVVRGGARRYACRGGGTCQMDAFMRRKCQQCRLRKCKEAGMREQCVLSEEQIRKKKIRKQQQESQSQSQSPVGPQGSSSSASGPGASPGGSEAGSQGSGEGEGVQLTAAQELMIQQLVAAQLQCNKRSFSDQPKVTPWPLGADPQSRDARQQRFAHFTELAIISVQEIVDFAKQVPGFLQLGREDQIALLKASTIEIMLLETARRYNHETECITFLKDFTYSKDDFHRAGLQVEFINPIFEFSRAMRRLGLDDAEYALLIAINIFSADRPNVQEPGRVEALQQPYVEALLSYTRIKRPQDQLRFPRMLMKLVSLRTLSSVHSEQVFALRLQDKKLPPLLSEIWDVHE
A number is an active result; 0 = inactive; - = no result shown.

SMILES	hcDAF12 agonist	hgDAF-12 ag	DAX1 inh-1	ssDAF-12 act	NR1D1 modulator	DAX1 inh-2	hgDAF12 conf	LXR ag 2
CC(C)(C)NC(=S)NCCc1ccccc1	0	13.6	0	0	0	0	11.2	0
CC(=O)Nc1cccc(-c2csc(Nc3ccc(Cl)cn3)n2)c1	0	13	5.9	0	0	3.8	13	0
Nc1ccccc1N=Cc1ccc(-c2cccc(Cl)c2)o1	0	21.7	0	1.3	0	0	15.3	0
COC(=O)c1ccc2nc(-c3ccc(S(C)(=O)=O)cc3)cn2c1	0	0	0	0	0	0	-	-
CCSc1nnc(NC(=O)c2ccc3c(c2)OCO3)s1	0	0	0	0	0	0	-	-
Cc1ccc(C(=O)Nc2ncc(C)s2)o1	0	19.6	0	0	0	0	14.8	0
CCN(CC)CCCN1C(=O)C2=C(C1=O)C1N(C)c3ccccc3[C@@]13C[C@@H](CO)N(C(=O)CCC(=O)OC)C3=N2 (stereo partly drawn)	0	0	-	0	0	0	-	-
COc1cccc2c1C(=O)O/C2=C/c1ccc2c(c1)OCO2	0	16.3	0	1.2	0	0	14.3	0
CC(=O)Nc1ccc(-c2csc(Nc3ccc(Cl)cn3)n2)cc1	0	0	0	0	0	0	-	-
N/C(=N\C(=S)Nc1ccccc1)c1ccccc1	6.0	16.4	4.7	0	0	0	17.4	0
COc1ccc2c(c1)CNC2CS(=O)(=O)NCCc1ccccc1 (stereo not drawn)	0	0	-	0	0	0	-	-
O=C(Nc1cccc(Cl)c1)Nc1nnc([C@@H]2C[C@H](O)[C@@H](CO)O2)s1	0	16.0	-	0	0	0	0	0
CCOc1ccc2nc(NC(=O)c3ccccn3)sc2c1	0	0	0	0	0	0	-	-
CCOC(=O)C1CCN(c2ncnc3c2cnn3-c2ccccc2)CC1	0	0	0	0	0	0	-	-
COCc1[nH]nc2c1C(c1cccc(C(F)(F)F)c1)N(c1ccc(OC)cc1)C2=O (stereo not drawn)	0	0	-	0	0	0	-	-
Cc1cc2oc(=O)c3c(c2cc1OC(=O)c1ccco1)CCCC3	0	0	0	0	0	0	-	-
C/C(CC(=O)Nc1ccc(Cl)cc1C(F)(F)F)=N\NC(=O)c1ccccn1	0	15	0	0	0	0	0	0
Cc1ccc(NC(=O)Nc2cccc(F)c2)nc1	0	13.4	4.8	0	0	0	13.8	0
COc1ccc(OCCCSc2ncccn2)cc1	0	13.8	0	0	0	0	10.9	0
CS(=O)(=O)c1ccc2nc(NC(=O)c3ccco3)sc2c1	0	15.3	0	0	0	0	14.1	0
O=C(Nc1nc(-c2nc3ccccc3s2)cs1)c1ccco1	0	19	0	0	0	4.5	0	0
O=C(O)c1ccc(NN=Cc2cc(=O)[nH]c(=O)[nH]2)cc1	0	0	0	0	0	0	-	-
CC(=O)c1ccc(N2CCN(C(=S)Nc3ccc(Oc4ccccc4)cc3)CC2)cc1	0	0	0	0	0	0	-	-
CCCN(CCC)CC(O)Cn1cc(/C=C/C(=O)c2cccs2)c2ccccc21 (stereo not drawn)	0	27	0	0	0	0	0	0
Nc1nnc(-c2ccc(Cl)cc2Cl)s1	0	15	0	0	0	0	0	0
SMILES	hcDAF12 agonist	hgDAF-12 ag	DAX1 inh-1	ssDAF-12 act	NR1D1 modulator	DAX1 inh-2	hgDAF12 conf	LXR ag 2
Cc1nn(C(=O)c2cccs2)c(N)c1-c1ccccc1	0	15	0	0	0	3.7	17	0
COc1ccc(NC(=S)NCc2ccc(F)cc2)c(OC)c1	0	0	0	0	0	0	-	-
CSc1ccc(-c2cc(=O)c3ccccc3o2)cc1	10.1	17.5	0	3.1	0	3.9	17.7	0
O=C(Nc1nc2cc3c(cc2s1)OCO3)c1ccco1	0	19	0	0	0	0	0	0
Cc1ccccc1CN1CCCCC(NC(=O)C2CCCC2)C1=O (stereo not drawn)	0	0	-	0	0	0	-	-
CCOC(=O)[C@]12CCCCC/C=C\1N(Cc1ccc(OC)cc1)C(=O)[C@H]2CC(=O)NCc1ccc(OC)c(OC)c1	0	0	-	0	0	0	-	-
COC(=O)[C@]12C[C@H](CC(=O)NCc3cccc4ccccc34)C(=O)N(CCC3=CCCCC3)C1=C[C@H](C1CCCC1)O[C@@H]2C	0	0	-	0	0	0	-	-
CCC(=O)Nc1ccc(NC(=O)c2cc3ccccc3o2)c(OC)c1	0	0	0	0	0	0	-	-
O=C(Nc1ccc(Br)cn1)c1ccc(Cl)s1	0	15	0	0	0	0	14	0
COC(=O)[C@H](CC(C)C)N1Cc2nnn(Cc3ccccc3)c2-c2ccccc2S1(=O)=O	0	0	-	0	0	0	-	-
CCCCCCCCN1C(=O)[C@@H](CC(=O)NCc2ccc(OC)c(OC)c2)C[C@@]2(C(=O)OC)C1=C[C@H](C(C)C)O[C@@H]2C1CC1	0	0	-	0	0	0	-	-
CC1CC1C(=O)N1CCC(Oc2cccnc2)CC1 (stereo not drawn)	0	0	-	0	0	0	-	-
COc1ccc(S[C@]2(C(=O)N3CCOCC3)CC(=O)N(c3ccc(Cl)cc3)[C@@H]2c2ccc(OC)cc2)cc1	0	0	-	0	0	0	-	-
CCCn1c(NC(=O)c2ccccc2)nc(Cc2ccccc2)c1Cc1ccccc1	0	0	-	0	0	0	-	-
COc1cccc(C(=O)Nc2cccc(C(C)=O)c2)c1	0	0	0	0	0	0	-	-
O=C(c1ccc2nc(Cc3ccccc3F)oc2c1)N1CCCC1	0	15.3	0	0	0	0	14.5	0
O=C(NC1CCCCN(Cc2cccc(Cl)c2)C1=O)c1ccc2ccccc2c1 (stereo not drawn)	0	0	-	0	0	0	-	-
COc1ccc(Nc2nc(N)c3ccccc3n2)c(OC)c1	0	13.3	4.8	0	0	0	15.3	0
O=c1c2ccccc2nnn1CSc1ccccc1	0	16	0	0	0	3.6	14	0
Nc1cc2nc[nH]c2cc1N	6.1	14.8	0	0	0	0	0	0
Cc1ccc(C(=O)OCc2cc(=O)n3ccsc3n2)s1	0	0	0	0	0	0	-	-
Cc1ccccc1C(=O)Nc1ccc(Br)cn1	0	14	0	0	0	0	16	0
COc1ccccc1C(=O)NCCC(=O)NC1CCCCC1C (stereo not drawn)	0	0	0	0	0	0	-	-
O=C(N/N=C/c1ccc(N2CCOCC2)cc1)c1cccs1	0	19.8	0	0	0	4.4	14.0	0
O=C(NC1=NCCS1)c1ccc(Br)s1	6.0	14	0	0	0	3.8	13	0
Cc1ccc2nc(NC(=O)/C=C/c3ccc4c(c3)OCO4)sc2c1	0	0	0	0	0	0	-	-
CC(C)Oc1cccc(-c2csc(N3CCC(C(N)=O)CC3)n2)c1	0	14.5	-	0	0	-	0	0

Bioassay records from PubChem.
